Measurements as given in publication PMC12864922, “TDP-43 directly inhibits mRNA accumulation in neurites through modulation of mRNA stability”.
Over roughly 9,900 sequences, “r (bound/input frequency ratio)” has its median near 0.7; the highest 2% begin near 6.5. This is one part of a sample in which the highest values are shown more often than they occur.

B1: ENSMUSG00000029028.179|Lrrc47|115:119 (ssRNA)
RNA: GGGAGUUCUACAGUCCGACGAUCGCUUCGAUAUCCGCAUGCUAACAGAUGCUUCGUGGACUGUGCCUCACACAUGGCCCUGCAGGCUCCAUGUCAGCGUGUCCCACUAUUCAUGUCCCAUCUCUGUGCAUCCUGACUGCGCACAUCCCAUCUCCGCAACACAACGCAUCUGUACCAGCACACAGCUGCCAUCCCUCGAGCCACAGUGCCUGGUCCUAAGGACCCAGCAGCUGCACAGAGGACUUGGUGGCCCCGUGCCUUGCCAUCUGGCUGAGAAGAGAACCAGACCCUCAGCCUUCCCCCUCUCUUGCGGUCGCACUAGUGUGGAAUUCUCGGGUGUCAAGG
B2: ENSMUSG00000058297.511|Spock2 (ssRNA)
RNA: GGGAGUUCUACAGUCCGACGAUCGCUUCGAUAUCCGCAUGCUAAGGAGGCAAAGUUGGUGAGAGUCCUGGGACAUCUUACCCCCAGUGUUCCACAGGAGUCGUGACCACGUGUGAUGGGUGGGCACAGGUCUGCCUUGCUCCAGCCCCCUCCCUUGGUUUCUGUUGGUACCCAUUUGGCUUUUAUCUGCUUUCUGCUUCACCACUAAGUGCGUAGGUGGGGUCUUUUGAUAUCGGCUCCCCAAAGCCCAAGCCCACAGCCCUAGGAGAGAACCAGGGGCCCAUCUUUGACACCUGGGCCAUCACUCUUGCGGUCGCACUAGUGUGGAAUUCUCGGGUGUCAAGG
B3: ENSMUSG00000090935.640|Synj2bp|188:194 (ssRNA)
RNA: GGGAGUUCUACAGUCCGACGAUCGCUUCGAUAUCCGCAUGCUAAGAAUAAAGUAUUUUCCUAGGACUACAUAGUUGGUAAAAGAGAAUCAUGAUUUAAACUCUGGACUAUGGAUGGCAGUAUCAGUAAUAUUCCCUCAUAGCUAGCAGUCCUCAUGCAAGGUCUCUGAACAAAAGCAACGUAUCACCUGCAAAUGCUUGGGUUUCAUCCCAUUCUUAUGGAGUGAGAUGACACACACCCAGCCAGCAACUCUGUCCUUCUAGGUAACUGGUUCAUGCUGAACCUUGAGAUUCACCACUGUCAGCUCUUGCGGUCGCACUAGUGUGGAAUUCUCGGGUGUCAAGG
B4: ENSMUSG00000032194.203|Kank2|47:51 (ssRNA)
RNA: GGGAGUUCUACAGUCCGACGAUCGCUUCGAUAUCCGCAUGCUACUGCACCUUUCUCUAACUGGGGUUCCUUUCUGGCCCCAGGAUCUCACACACGUUCGUGGGGGGAUUUUGUUGUUGUUUCUUUGUUUCUUUUCUUCAUAAAGAAGAAAAAGGAAACAACUUCUAGAUGUGCCUUGCGAUAGGGAGGACUUUGUCCUCUCAAGUCUCCCUGUCGUAUCCAGAUCACAGCUGAACCCACUGGGCCUUGGCGCCAAACCUCAGCAGGGCAGCAUUGAGACUCAUGGACUAAAGGAAAGUGUUCACUCUUGCGGUCGCACUAGUGUGGAAUUCUCGGGUGUCAAGG
B5: ENSMUSG00000004113.196|Cacna1b (ssRNA)
RNA: GGGAGUUCUACAGUCCGACGAUCGCUUCGAUAUCCGCAUGCUACUGGCUCCUCUGCUCAACCAAGUGCCUGAUCUCUGGCUCUGAGCAUCGUGGAUGAGGUACGGCCUCAGGAAGCAUCGGGUGGAUUGGGUGGGAGCUGCUCAGAGCAGCACGGGGGCUUGUGUCUUAGGGACAUUGACAGUGUCCAUCAGCAUGUCAGAGAAGCAGCUGUAGUGCCCGUGUUUCUCCCUGAGUCAUGGGUUCUGAAGAAGCCAGAGCGGCACAAUGCGUGCUUGCAUGAGGCACUUUCAGCCUUUUUAAAUCUCUUGCGGUCGCACUAGUGUGGAAUUCUCGGGUGUCAAGG
B6: ENSMUSG00000061578.342|Ksr2 (ssRNA)
RNA: GGGAGUUCUACAGUCCGACGAUCGCUUCGAUAUCCGCAUGCUAUGCCCUUAAGCUAGGGUCCUUCAAGCAUCCACAGACUUAGAGUGUGGUGGUAACAUGCUUGUAAUCCUGGCACUCUGGAGGCUGAGGCAGGAGGAUAACAAGUCUAGACUAUAUAUGAUUUCUGAGGGUCUGUUAGUGAAUAAGUACCUGGAUGACAUGGGACAAGUCCCAGCCUUCCCUGCUCCUGCGCUGCUCUUCCUCUUAUGGGAUAGGGUCUAGGUCAAAUGUCACCUCUUCACUCUUGCUCUUUCCUGACCUCCCUCUUGCGGUCGCACUAGUGUGGAAUUCUCGGGUGUCAAGG
B7: ENSMUSG00000028439.70|Fam219a|208:212 (ssRNA)
RNA: GGGAGUUCUACAGUCCGACGAUCGCUUCGAUAUCCGCAUGCUAAAGGCCAGGAGGCCAAAUGUAAGCGUUGGGUGAAGGGAUCACAGGGCCGGAAGGUUGGCCCCAGCCAGUGAAGCCAUGAAUCCCCCCCAAGCCCGGCUUGGAAAGGAAGGAAAGGGGUUUUGAGAAGAAAAGGAUCCAAGCAAUGGGGGCAGUUCUCACACCUCAGAGCCCCUCUCCCCAAACCCUGUGCCAGCCCAUAUACCUAUUACACAUUUCCCCUCAUCUCCAGAUGGGAAGCCUGGCAGCGCUGUCCAAAGGGACUCUUGCGGUCGCACUAGUGUGGAAUUCUCGGGUGUCAAGG
B8: ENSMUSG00000031028.479|Tub (ssRNA)
RNA: GGGAGUUCUACAGUCCGACGAUCGCUUCGAUAUCCGCAUGCUACUCCCAUGGUUCUGAGCAGGCGACUGUCAAGGAAGUGUGUUGUCAGUUCACUGGAGGAGGAGCUGAGAUGUGCACCCUUUUAAAUGAACAUGGGGUGGUGAUGGUGCCUUAACAAUCUUGACACUAAGGUGAAGCAAGCAAGUAAGGUGUGUGCCUCUGGGAAGACAGGAGUCGGAAGCCAAGGUGUGUGGCAACAGUCUGGAAGAGAGCUUUUGGUAAUCAUACCGUCUUCAGUGACAAGGCAACAAUGCUGUAAAGUGCUCUUGCGGUCGCACUAGUGUGGAAUUCUCGGGUGUCAAGG
B9: ENSMUSG00000031028.482|Tub (ssRNA)
RNA: GGGAGUUCUACAGUCCGACGAUCGCUUCGAUAUCCGCAUGCUAGGCGACUGUCAAGGAAGUGUGUUGUCAGUUCACUGGAGGAGGAGCUGAGAUGUGCACCCUUUUAAAUGAACAUGGGGUGGUGAUGGUGCCUUAACAAUCUUGACACUAAGGUGAAGCAAGCAAGUAAGGUGUGUGCCUCUGGGAAGACAGGAGUCGGAAGCCAAGGUGUGUGGCAACAGUCUGGAAGAGAGCUUUUGGUAAUCAUACCGUCUUCAGUGACAAGGCAACAAUGCUGUAAAGUGGGUUUGUUUGGUUUUGUUCUCUUGCGGUCGCACUAGUGUGGAAUUCUCGGGUGUCAAGG
B10: ENSMUSG00000031028.479|Tub|35:40;147:153;184:190 (ssRNA)
RNA: GGGAGUUCUACAGUCCGACGAUCGCUUCGAUAUCCGCAUGCUACUCCCAUGGUUCUGAGCAGGCGACUGUCAAGGAACACACAUGUCAGUUCACUGGAGGAGGAGCUGAGAUGUGCACCCUUUUAAAUGAACAUGGGGUGGUGAUGGUGCCUUAACAAUCUUGACACUAAGGUGAAGCAAGCAAGUAAGCACACACCCUCUGGGAAGACAGGAGUCGGAAGCCAAGCACACACGCAACAGUCUGGAAGAGAGCUUUUGGUAAUCAUACCGUCUUCAGUGACAAGGCAACAAUGCUGUAAAGUGCUCUUGCGGUCGCACUAGUGUGGAAUUCUCGGGUGUCAAGG
B11: ENSMUSG00000031028.481|Tub (ssRNA)
RNA: GGGAGUUCUACAGUCCGACGAUCGCUUCGAUAUCCGCAUGCUAUGAGCAGGCGACUGUCAAGGAAGUGUGUUGUCAGUUCACUGGAGGAGGAGCUGAGAUGUGCACCCUUUUAAAUGAACAUGGGGUGGUGAUGGUGCCUUAACAAUCUUGACACUAAGGUGAAGCAAGCAAGUAAGGUGUGUGCCUCUGGGAAGACAGGAGUCGGAAGCCAAGGUGUGUGGCAACAGUCUGGAAGAGAGCUUUUGGUAAUCAUACCGUCUUCAGUGACAAGGCAACAAUGCUGUAAAGUGGGUUUGUUUGGUCUCUUGCGGUCGCACUAGUGUGGAAUUCUCGGGUGUCAAGG
B12: ENSMUSG00000031028.483|Tub (ssRNA)
RNA: GGGAGUUCUACAGUCCGACGAUCGCUUCGAUAUCCGCAUGCUAUGUCAAGGAAGUGUGUUGUCAGUUCACUGGAGGAGGAGCUGAGAUGUGCACCCUUUUAAAUGAACAUGGGGUGGUGAUGGUGCCUUAACAAUCUUGACACUAAGGUGAAGCAAGCAAGUAAGGUGUGUGCCUCUGGGAAGACAGGAGUCGGAAGCCAAGGUGUGUGGCAACAGUCUGGAAGAGAGCUUUUGGUAAUCAUACCGUCUUCAGUGACAAGGCAACAAUGCUGUAAAGUGGGUUUGUUUGGUUUUGUUUUUUCUCUCUUGCGGUCGCACUAGUGUGGAAUUCUCGGGUGUCAAGG
B13: ENSMUSG00000031028.480|Tub (ssRNA)
RNA: GGGAGUUCUACAGUCCGACGAUCGCUUCGAUAUCCGCAUGCUAUGGUUCUGAGCAGGCGACUGUCAAGGAAGUGUGUUGUCAGUUCACUGGAGGAGGAGCUGAGAUGUGCACCCUUUUAAAUGAACAUGGGGUGGUGAUGGUGCCUUAACAAUCUUGACACUAAGGUGAAGCAAGCAAGUAAGGUGUGUGCCUCUGGGAAGACAGGAGUCGGAAGCCAAGGUGUGUGGCAACAGUCUGGAAGAGAGCUUUUGGUAAUCAUACCGUCUUCAGUGACAAGGCAACAAUGCUGUAAAGUGGGUUUGCUCUUGCGGUCGCACUAGUGUGGAAUUCUCGGGUGUCAAGG
B14: ENSMUSG00000031028.482|Tub|17:22;129:135;166:172 (ssRNA)
RNA: GGGAGUUCUACAGUCCGACGAUCGCUUCGAUAUCCGCAUGCUAGGCGACUGUCAAGGAACACACAUGUCAGUUCACUGGAGGAGGAGCUGAGAUGUGCACCCUUUUAAAUGAACAUGGGGUGGUGAUGGUGCCUUAACAAUCUUGACACUAAGGUGAAGCAAGCAAGUAAGCACACACCCUCUGGGAAGACAGGAGUCGGAAGCCAAGCACACACGCAACAGUCUGGAAGAGAGCUUUUGGUAAUCAUACCGUCUUCAGUGACAAGGCAACAAUGCUGUAAAGUGGGUUUGUUUGGUUUUGUUCUCUUGCGGUCGCACUAGUGUGGAAUUCUCGGGUGUCAAGG
B15: ENSMUSG00000031028.478|Tub (ssRNA)
RNA: GGGAGUUCUACAGUCCGACGAUCGCUUCGAUAUCCGCAUGCUACUCUUUCUCCCAUGGUUCUGAGCAGGCGACUGUCAAGGAAGUGUGUUGUCAGUUCACUGGAGGAGGAGCUGAGAUGUGCACCCUUUUAAAUGAACAUGGGGUGGUGAUGGUGCCUUAACAAUCUUGACACUAAGGUGAAGCAAGCAAGUAAGGUGUGUGCCUCUGGGAAGACAGGAGUCGGAAGCCAAGGUGUGUGGCAACAGUCUGGAAGAGAGCUUUUGGUAAUCAUACCGUCUUCAGUGACAAGGCAACAAUGCUGUCUCUUGCGGUCGCACUAGUGUGGAAUUCUCGGGUGUCAAGG
B16: ENSMUSG00000031028.484|Tub (ssRNA)
RNA: GGGAGUUCUACAGUCCGACGAUCGCUUCGAUAUCCGCAUGCUAGGAAGUGUGUUGUCAGUUCACUGGAGGAGGAGCUGAGAUGUGCACCCUUUUAAAUGAACAUGGGGUGGUGAUGGUGCCUUAACAAUCUUGACACUAAGGUGAAGCAAGCAAGUAAGGUGUGUGCCUCUGGGAAGACAGGAGUCGGAAGCCAAGGUGUGUGGCAACAGUCUGGAAGAGAGCUUUUGGUAAUCAUACCGUCUUCAGUGACAAGGCAACAAUGCUGUAAAGUGGGUUUGUUUGGUUUUGUUUUUUCUUUCUCUCUCUUGCGGUCGCACUAGUGUGGAAUUCUCGGGUGUCAAGG

target: TDP-43 (Homo sapiens, UniProt Q13148 1-414); test: RNA Bind-n-Seq with designed 260-mer pool; 25 mM Tris-HCl, 150 mM KCl, 3 mM MgCl2, BSA (printed 500 mg/mL), 20 units/mL SUPERase IN; pH not stated; 500 nM RNA pool, 1 h, 4 C; TDP-43 5, 50, 500 nM; high values mean tight binding; conditions: protein: recombinant; tags: SBP (GST cleaved off with PreScission; pGEX-GST-SBP)
Sequence (Q13148 whole entry): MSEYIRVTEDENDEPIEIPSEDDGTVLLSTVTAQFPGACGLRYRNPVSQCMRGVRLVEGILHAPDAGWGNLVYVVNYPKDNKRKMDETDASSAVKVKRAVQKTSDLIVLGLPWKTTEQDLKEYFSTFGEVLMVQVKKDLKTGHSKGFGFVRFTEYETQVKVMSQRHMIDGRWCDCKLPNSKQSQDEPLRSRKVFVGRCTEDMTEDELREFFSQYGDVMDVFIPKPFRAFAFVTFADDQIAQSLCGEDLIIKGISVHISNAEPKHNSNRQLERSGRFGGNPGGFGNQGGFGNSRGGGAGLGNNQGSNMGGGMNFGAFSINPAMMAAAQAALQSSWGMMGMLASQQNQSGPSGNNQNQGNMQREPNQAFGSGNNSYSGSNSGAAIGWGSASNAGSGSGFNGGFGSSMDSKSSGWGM
How it was run: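 For each oligo, R gives binding as its mapped-read-normalized abundance after pulldown divided by its abundance in input. Bead-captured SBP-tagged TDP-43 (5, 50 or 500 nM) was incubated with 500 nM of an in vitro-transcribed 260-nt 3′ UTR oligo pool for 1 h at 4 °C in 25 mM Tris-HCl, 150 mM KCl, 3 mM MgCl2, BSA and SUPERase IN on streptavidin beads. Washed, biotin-eluted RNA was reverse transcribed, PCR-amplified and sequenced.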

| Binder | binding signal |
| --- | --- |
| B1 | 0.745 R (bound/input frequency ratio) |
| B2 | 1.02 R (bound/input frequency ratio) |
| B3 | 0.142 R (bound/input frequency ratio) |
| B4 | 0.294 R (bound/input frequency ratio) |
| B5 | 1.41 R (bound/input frequency ratio) |
| B6 | 0.306 R (bound/input frequency ratio) |
| B7 | 0.319 R (bound/input frequency ratio) |
| B8 | 6.66 R (bound/input frequency ratio) |
| B9 | 6.54 R (bound/input frequency ratio) |
| B10 | 0.829 R (bound/input frequency ratio) |
| B11 | 5.19 R (bound/input frequency ratio) |
| B12 | 3.98 R (bound/input frequency ratio) |
| B13 | 6.51 R (bound/input frequency ratio) |
| B14 | 1.47 R (bound/input frequency ratio) |
| B15 | 2.52 R (bound/input frequency ratio) |
| B16 | 4.79 R (bound/input frequency ratio) |
